Screening data from PubChem.
EBV LMP1 NFkB – inhibitors of Epstein-Barr LMP1-induced NF-kappaB reporter. inhibition, % at 12.5 µM. actives 0.69% (n = 350,000). LMP1-induced NF-kappaB luciferase reporter cells, luminescence; in the data active = inhibition above about 41%; inconclusive = no clear call, values can overlap the other calls;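 note: 0% = neutral control wells and 100% = reference inhibitor control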
MITF act – MITF TRPM1 promoter activation in melanoma cells | SK-MEL-5 TRPM1-promoter luciferase, 24 h; % of positive control, neutral wells = 0 | activation, % at 12.5 µM | actives 0.75% (n = 300,000) | AID 588334;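 active = mean activation of at least 80% with every replicate also reaching 80%; inconclusive = mean reaches 80% but some replicate falls short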;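 note: 0% = neutral control wells and 100% = parthenolide positive control wells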
Wnt act – activators of Wnt/beta-catenin signaling; actives 1.2% (n = 300,000); Wnt/beta-catenin reporter cell assay, activator, plate reader; AID 743398; activation, % at 9.35 µM; in the data active = activation above about 30%, passing the limit was not always enough; inconclusive = no clear call, values can overlap the other calls;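 note: 0% = neutral control wells and 100% = positive control wells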
esBAF inh – blocks esBAF chromatin remodeling in mouse ES cells | reporter increase, % at 12.5 µM | Bmi1-luciferase knock-in reporter, 24 h; 100% = twice the neutral-well signal | actives 2% (n = 350,000) | AID 602393; in the data active = activation above about 40%; inconclusive = no clear call, values can overlap the other calls;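 note: 0% = median of the plate's neutral control wells and 100% = double that signal; a rise in the Bmi1 reporter signal indicates esBAF inhibition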
MITF TRPM1 inh – reduces MITF-dependent TRPM1 promoter luciferase signal; SK-MEL-5 TRPM1 promoter luciferase, 24 h; inhibition, % at 12.5 µM; actives 0.83% (n = 330,000); AID 488899;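 active = mean inhibition across replicates of 60% or more, whatever share of single replicates reaches that level; inconclusive = some that reach 60%, reason not given; inactive = mean inhibition across replicates below 60%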
Statin myotox sup – protects C2C12 myotubes from simvastatin toxicity. ATP luminescence, 48 h; scaled: DMSO 0, geranylgeraniol control 100. rescue of ATP level, % at 7.49 µM. actives 0.78% (n = 330,000);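 active = mean ATP rescue above about 67%, or every replicate alone reaching that limit, limit read from the data, passing the limit was not always enough; inconclusive = no clear call, values can overlap the other calls; inactive = mean under the limit and some replicate under it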;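 note: myotubes were challenged with 10 µM simvastatin during compound exposure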
* hit, by the source's call; ? = inconclusive; / = not tested or not shown. In the library only some 4% were active in any assay of this set; here they are far more common.

SMILES | EBV LMP1 NFkB | MITF act | Wnt act | esBAF inh | MITF TRPM1 inh | Statin myotox sup
Cc1ccc(CCC(=O)Nc2ccccc2C(=O)O)o1 | -22 | 26 | 0 | 32 | -28 | -3
COc1ccc(N(C(=O)c2ccco2)C(C(=O)NC2CCCCC2)c2cccs2)cc1OC (configuration not stated) | 5 | -2 | -2 | 3 | 2 | 19
COc1ccc(OC)c2c1sc(=NC(=O)C1CCCCC1)n2C | 5 | 8 | 10 | 3 | -12 | 5
CCCCN1C(=O)/C(=C/C=C2\Oc3ccccc3N2CC)SC1=S | -1 | 13 | -2 | -4 | -8 | -18
O=C(CNCCO)N1CCc2ccccc21 | -7 | -8 | / | -3 | 10 | 2
Cc1nnc(NC(=O)c2cccc(F)c2)s1 | -7 | 6 | / | 13 | -4 | 2
Cc1ccn2cc(-c3ccc(NC(=O)c4ccco4)cc3)nc2c1 | -15 | 67 | 46* | -27 | -70 | -40
CS(=O)(=O)c1ccc2nc(NC(=O)c3ccccc3Br)sc2c1 | -14 | / | 4 | 58* | -63 | 0
O=C(Cc1ccccc1Cl)Nc1ccc(S(=O)(=O)N2CCOCC2)cc1 | 5 | 3 | -4 | -6 | 0 | -26
CC(=O)Nc1ccc(NC2=C/C(=N/S(=O)(=O)c3cccs3)c3ccccc3C2=O)cc1 | 2 | -102 | -13 | / | 102* | /
COc1ccc2cc(C(=O)C3CCCN(C(=O)c4ccnn4C)C3)ccc2c1 (configuration not stated) | -3 | 7 | 6 | 40 | -10 | -1
Cc1ccc2nc3sc(C(=O)N4CCOCC4)c(N)c3cc2c1 | 64* | / | 9 | -77 | 69* | /
CN(C/C=C/C#CC(C)(C)C)Cc1cccc2ccccc12 | 1 | 2 | 3 | -2 | -4 | -3
COc1cc(/C=N/NC(=S)NC2CC3CC2C2C=CCC32)ccc1O (configuration not stated) | -15 | / | 20 | 48* | -19 | -13
O=[N+]([O-])c1ccc(N/N=C/c2cccs2)nc1 | -54 | 109* | 56* | / | -103 | /
CC(C)CCOC(=O)C1C(c2ccccc2)C(C(=O)O)C1c1ccccc1 (configuration not stated) | 0 | 6 | 43* | -6 | -2 | 2
O=C(NC1CC1)c1cc2cc3ccccc3nc2s1 | -10 | 71 | 19 | 70* | -68 | -16
O=C(Nc1cccnc1)c1cc(-c2ccc(Cl)c(Cl)c2)on1 | 9 | 16 | 14 | 7 | -16 | 17
CCOc1ccc(/C=N/NC(=S)NC2CC3CC2C2C=CCC32)cc1 (configuration not stated) | -1 | / | 4 | / | -1 | /
O=C(NC(=S)Nc1ccc(N2CCOCC2)cc1)c1ccccc1 | 3 | 14 | 5 | 53* | -12 | -4
Oc1c(C=Nc2ccccc2)sc(=S)n1Cc1ccccc1 | -13 | 7 | 3 | 14 | -4 | 9
O=C(NCCC(=O)N1CCCCCCC1)c1ccc(Br)cc1 | -3 | 11 | -1 | 11 | -12 | 0
N/C(=N\OC(=O)c1ccc(Cl)cc1)c1cccnc1 | -42 | 46 | / | 68* | -44 | -8
O=C(Cc1ccccc1)Nc1ccccc1C(=O)Nc1ccccc1 | 5 | 3 | -1 | / | -2 | /
CN(c1ccccc1C(=O)N1CCCC1)S(C)(=O)=O | 4 | / | 0 | -10 | -9 | 100*
SMILES | EBV LMP1 NFkB | MITF act | Wnt act | esBAF inh | MITF TRPM1 inh | Statin myotox sup
COc1ccc(S(=O)(=O)CCC(=O)NC2CCCCC2)cc1 | -5 | 0 | -7 | 4 | -1 | 87*
O=C(Cn1nnc(-c2ccc(OCc3ccccc3F)cc2)n1)N1CCOCC1 | -6 | 76 | / | 41* | -70 | 5
O=C(NC1CCCCC1)C(c1cccnc1)N(C(=O)CCl)c1ccc(F)cc1 (configuration not stated) | 76* | -86 | -2 | / | 87* | /
O=C(NCC1CCCO1)c1cc2ccccc2cc1O (configuration not stated) | -22 | 61 | 28 | 57* | -58 | -1
O=C(Nc1nc2ccccc2c(=O)s1)c1ccc(F)cc1Cl | 6 | 3 | 1 | 4 | -1 | 7
CC(NC(=O)c1cc(COc2cccc(C(F)(F)F)c2)on1)c1nccs1 (configuration not stated) | -27 | 66 | 13 | 61* | -63 | -3
COc1ccc(Cc2nc3ccc(C(=O)N(C)CCn4ccnc4)cc3o2)cc1OC | 2 | 9 | 20 | 48* | -5 | -2
C/C(=N\N(C)C)C1=C(O)c2ccccc2C1=O | -2 | 13 | 13 | / | -9 | /
CC(=O)Nc1cccc(NC(=O)c2ccc(COc3ccccc3)cc2)c1 | -40 | 154* | -2 | 98* | -155 | 7
Nn1c(SCC(=O)NCCC2=CCCCC2)nnc1-c1cccnc1 | -2 | -2 | 2 | / | -3 | 15
Cc1ccc(O)c(C2=NCCNC(C(F)(F)F)=C2)c1 | -3 | -12 | -2 | -7 | 12 | 6
CCC(=O)Nc1ccc2c(c1)ncn2-c1ccc(OC)cc1 | -6 | 24 | / | 36 | -23 | -45
COc1cccc(/C=N/NC(=O)CN2CC(c3ccccc3)CC2=O)c1OC (configuration not stated) | 75* | -94 | -4 | / | 94* | /
CCOC(=O)N1CCN(C(=O)CN(Cc2ccccc2)S(=O)(=O)c2ccc(OC)c(C)c2)CC1 | -1 | 6 | / | / | -5 | /
CC1(C)Cc2c(ccc3ccccc23)/C(=C/C(=O)N2CCCCC2)N1 | 58* | -14 | / | / | 14 | /
Cc1ccc(C(=O)NC(=S)Nc2ccccc2C(F)(F)F)cc1C | -3 | 13 | / | 5 | -14 | 93*
CCOC(=O)c1c(/N=C/C2=C(O)CCCC2=O)sc(C)c1C | 4 | 5 | 2 | / | -5 | /
CC(=NNC(=S)N1CC2CCC(CC2)C1)c1cnccn1 | 66* | -67 | -4 | / | 65* | /
Cc1cc(C=C2C(=O)c3ccccc3C2=O)c(C)n1-c1ccccc1 | 13 | -71 | / | / | 72* | /
Nc1ccccc1-n1nc2ccc3ccccc3c2n1 | -110 | / | 55* | 41* | / | 10
CC1=C(C(=O)Nc2ccccn2)C(c2ccc(Br)cc2)NC(=S)N1 (configuration not stated) | -25 | 57 | / | / | -50 | /
COCCn1c(C)cc(C(=O)COC(=O)c2ccc(Br)o2)c1C | -34 | 57 | 4 | / | -58 | /
Cn1c(C(=O)NC2CCCCC2)cc2sccc21 | -25 | 72 | / | 43* | -65 | 0
Oc1ccc(F)c2cccnc12 | -8 | -9 | 7 | -1 | 10 | -5
